{
  "source": "PubChem BioAssay AID1851",
  "about": "(National Center for Advancing Translational Sciences (NCATS), 2009)",
  "note": "Among all 16,000 compounds or so, about 5,800 (36%) were called active. Another 23% or so got no clear call; they are omitted. Some of the results follow. Values without a mark were called inactive. The call rests on the fitted dose curve; in most records, active means well fitted curve in the direction sought with a large enough effect; inconclusive means small, poorly fitted or top-dose-only effect, or effect the other way; inactive means no such curve, though single readings can be large or run the other way. On the % scale 0 is the no-effect control and ±100 the full control effect.",
  "data": [
    {"target": "Cytochrome P450 2C19 (Homo sapiens) (UniProt P33261)", "sequence (P33261 whole entry, looked up)": "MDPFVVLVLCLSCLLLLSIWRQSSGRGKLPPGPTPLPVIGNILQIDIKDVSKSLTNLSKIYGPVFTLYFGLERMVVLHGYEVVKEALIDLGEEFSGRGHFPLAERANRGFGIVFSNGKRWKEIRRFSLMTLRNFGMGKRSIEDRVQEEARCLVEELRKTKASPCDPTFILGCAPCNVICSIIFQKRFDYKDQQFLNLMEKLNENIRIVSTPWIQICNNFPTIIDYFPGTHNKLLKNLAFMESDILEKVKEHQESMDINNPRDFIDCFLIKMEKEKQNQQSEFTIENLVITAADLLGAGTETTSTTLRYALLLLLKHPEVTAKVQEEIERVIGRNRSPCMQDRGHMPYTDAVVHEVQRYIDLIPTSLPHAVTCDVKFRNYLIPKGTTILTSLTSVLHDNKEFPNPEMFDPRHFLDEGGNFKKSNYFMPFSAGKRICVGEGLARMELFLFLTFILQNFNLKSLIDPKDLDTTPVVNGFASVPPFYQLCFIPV", "experiment": "Cytochrome panel assay with activity outcomes", "details": "recombinant CYP, pro-luciferin dealkylation, luminescence, p450-cyp2c19; series mostly up to 57.1 µM; activity, negative = inhibition: at the top concentration", "values": [
      {"smiles": "O=C(Nc1cccc(F)c1)N1CCC2(CC1)CCN(C(=O)c1cnccn1)CC2", "activity, negative = inhibition": "5.51%"},
      {"smiles": "CCN1C(=O)[C@H]2[C@H]3[C@H](O)[C@H](O)C/C(=N/O[C@@H]4O[C@H](COC(C)=O)[C@@H](OC(C)=O)[C@H](OC(C)=O)[C@H]4OC(C)=O)[C@@H]3CC[C@@H]2C1=O", "activity, negative = inhibition": "34.2% [at 11.4 µM]"},
      {"smiles": "O=C(Nc1ccccc1C(=O)NCC1CCCO1)c1ccc(Cl)cc1Cl", "note": "(configuration not stated)", "AC50": "14.1 µM (active)"},
      {"smiles": "c1ccc([C@H](CCN2CCCC2)c2ccccn2)cc1", "activity, negative = inhibition": "-19.9% [at 11.4 µM]"},
      {"smiles": "CC12COC3(C(=O)Nc4nccs4)CC1CCC32C", "note": "(configuration not stated)", "AC50": "2.24 µM (active)"},
      {"smiles": "Clc1ccccc1-c1ccc2ncnc(NC3CCNCC3)c2c1", "AC50": "3.98 µM (active)"},
      {"smiles": "CCn1c2ccccc2c2cnc(N=CN(C)C)c(C#N)c21", "AC50": "28.2 µM (active)"},
      {"smiles": "CC(=O)OCCNC(=O)c1cccnc1", "activity, negative = inhibition": "25.9%"},
      {"smiles": "COc1ccc(CCNC(=O)COc2ccc(S(=O)(=O)NC3CCCCC3)cc2Cl)cc1", "AC50": "7.94 µM (active)"},
      {"smiles": "CN(CCc1ccccn1)c1ccc2c(c1)Cc1ccccc1-2", "AC50": "0.794 µM (active)"},
      {"smiles": "CCCCn1c(SCc2c(C)noc2C)nc2cc(S(N)(=O)=O)ccc21", "AC50": "14.1 µM (active)"},
      {"smiles": "O=C(NCCCN1CCN(C2CCCCC2)CC1)Nc1ccccc1C(F)(F)F", "activity, negative = inhibition": "33.2%"},
      {"smiles": "CCc1ccc(/C=C\\C(=O)N2CCc3ccccc3C2)cc1", "AC50": "4.47 µM (active)"},
      {"smiles": "Cc1nnc(-c2cccc(Br)c2)c2cn(-c3ccc(Br)cc3)nc12", "AC50": "5.01 µM (active)"},
      {"smiles": "COc1ccccc1C(=O)O/N=C1/CCCc2c1ccc(OC)c2[N+](=O)[O-]", "AC50": "0.631 µM (active)"},
      {"smiles": "CCn1c(=O)cc(OCC(=O)Nc2cccnc2)c2ccccc21", "activity, negative = inhibition": "-27.8%"},
      {"smiles": "N#C/C(=C/c1cccc(C(F)(F)F)c1)c1nc(CCN2C(=O)c3ccccc3C2=O)cs1", "AC50": "3.16 µM (active)"},
      {"smiles": "CC1CCN(CC[C@@H]2CCCN2S(=O)(=O)c2cccc(O)c2)CC1", "activity, negative = inhibition": "15.1%"},
      {"smiles": "CCCC[C@@H]1C[C@H]1C(NC(=O)c1cccs1)c1ccccc1C(F)(F)F", "note": "(some centres not stated)", "AC50": "0.631 µM (active)"},
      {"smiles": "COc1ccc(/C=N/NC(=O)c2cccc([N+](=O)[O-])c2)cc1OS(=O)(=O)c1ccc(C)cc1", "AC50": "3.16 µM (active)"},
      {"smiles": "Cn1c(SCC(=O)NC2CC2)nnc1-c1cccc(NC(=O)c2ccccc2F)c1", "activity, negative = inhibition": "5.1%"},
      {"smiles": "CCCCN1CCC(COC(=O)c2cc(Cl)c(N)c3c2OCCO3)CC1", "activity, negative = inhibition": "22.2%"},
      {"smiles": "COc1ccc(C2=CSC(/N=C/c3ccc(F)cc3)=NN2)cc1", "AC50": "17.8 µM (active)"},
      {"smiles": "CCOC(=O)c1sc(=S)n(-c2cccc(C(F)(F)F)c2)c1SC", "AC50": "1.26 µM (active)"},
      {"smiles": "COc1ccc(-c2coc3cc4oc(=O)cc(C)c4cc23)cc1F", "AC50": "3.55 µM (active)"},
      {"smiles": "CN(NC(=O)NN)c1ncc(C(F)(F)F)cc1Cl", "AC50": "10 µM (active)"},
      {"smiles": "CC(C)COP(=O)(OCC(C)C)C(O)c1ccccc1F", "note": "(configuration not stated)", "activity, negative = inhibition": "-5.54%"},
      {"smiles": "CN(C)CCn1c(CO)nc2c1c(=O)n(C)c(=O)n2C", "activity, negative = inhibition": "29.8% [at 11.4 µM]"},
      {"smiles": "CCC(C)NC(=O)Cn1cnc2sc(C)cc2c1=O", "note": "(configuration not stated)", "activity, negative = inhibition": "-22.3%"},
      {"smiles": "O=C(CCCc1ccccc1)N1CCN(c2ccc([N+](=O)[O-])cc2)CC1", "AC50": "8.91 µM (active)"},
      {"smiles": "COc1ccc(C(=O)N2CCC3(CC2)CN(C(=O)NC(C)C)C3)cc1", "activity, negative = inhibition": "9.55%"},
      {"smiles": "CCOC(=O)C1CCCN(C(=O)CCn2nc(-c3ccccc3)ccc2=O)C1", "note": "(configuration not stated)", "activity, negative = inhibition": "-29%"},
      {"smiles": "Cc1cccc(CSCCNC(=O)c2ccc(N(C)S(=O)(=O)c3ccccc3)cc2)c1", "AC50": "1.12 µM (active)"},
      {"smiles": "FC(F)(F)c1cc(CN2CCCC3(CCNCC3)C2)cc(C(F)(F)F)c1", "activity, negative = inhibition": "24.6%"},
      {"smiles": "Cc1cc(C=O)c(C)n1-c1ccc(NC2CCCC2)c([N+](=O)[O-])c1", "AC50": "6.31 µM (active)"},
      {"smiles": "O=C(CC(NS(=O)(=O)c1ccc(Cl)cc1)c1ccco1)NCc1ccco1", "note": "(configuration not stated)", "AC50": "7.94 µM (active)"},
      {"smiles": "Nc1nonc1-c1noc(CCCN2C(=O)c3ccccc3C2=O)n1", "AC50": "3.98 µM (active)"},
      {"smiles": "CCOC(=O)c1c(NC(=O)CSc2nnc(C)s2)sc2c1CCCCC2", "AC50": "2.24 µM (active)"},
      {"smiles": "O=C(CC(=O)c1ccncc1)c1ccccc1", "AC50": "0.398 µM (active)"},
      {"smiles": "Cc1ccc(-n2ncc(N(C)C)c(Cl)c2=O)cc1", "activity, negative = inhibition": "-22.8%"},
      {"smiles": "CC(C)=C1C(=O)NN(c2ccc(F)c(Cl)c2)C1=O", "activity, negative = inhibition": "-21.5%"},
      {"smiles": "CCCCNc1cc(=O)oc2ccccc12", "AC50": "25.1 µM (active)"},
      {"smiles": "Cn1c(-c2ccccc2)cnc1N", "activity, negative = inhibition": "-26.7%"},
      {"smiles": "Cn1cccc1C(=O)N1CCC2(CCCN(c3cccc(-c4ccccc4)c3)C2)CC1", "AC50": "10 µM (active)"},
      {"smiles": "CN(C)CC(CN(C)C)c1ccccn1", "activity, negative = inhibition": "4.36% [at 11.4 µM]"},
      {"smiles": "CCC(Sc1nc(=O)cc(N)n1CCc1ccccc1)C(=O)Nc1ccccc1C#N", "note": "(configuration not stated)", "AC50": "11.2 µM (active)"},
      {"smiles": "Cc1nn(C)cc1CNC(=O)CCC(=O)O", "activity, negative = inhibition": "-3.78%"},
      {"smiles": "CC1=C(C(=O)Nc2ccccc2)C(c2ccco2)NC(=S)N1", "note": "(configuration not stated)", "AC50": "35.5 µM (active)"},
      {"smiles": "OC1(c2ccc(OC(F)F)cc2)CSC(=Nc2cccnc2)N1C1CC1", "note": "(configuration not stated)", "AC50": "0.0794 µM (active)"},
      {"smiles": "Cc1cccc(N(C)C(=S)Oc2ccc3ccccc3c2)c1", "AC50": "0.1 µM (active)"},
      {"smiles": "O=C(Cc1ncc(C(F)(F)F)cc1Cl)Nc1cccc(Br)c1", "AC50": "2.82 µM (active)"},
      {"smiles": "CCOC(=O)C1CCCN(S(=O)(=O)c2ccccc2)C1", "note": "(configuration not stated)", "AC50": "4.47 µM (active)"},
      {"smiles": "CN1CCN(c2ncnc3ccc(-c4cccc(C#N)c4)cc23)CC1", "activity, negative = inhibition": "-31.3%"},
      {"smiles": "Cc1cc(C)c(NC(=O)C2CCCN2C)c(C)c1", "note": "(configuration not stated)", "activity, negative = inhibition": "-28.8%"},
      {"smiles": "COc1cccc(/C=N/NC(=O)CO/N=C(\\C)c2cccs2)c1OC", "AC50": "12.6 µM (active)"},
      {"smiles": "O=C1C=C(NCC2CCCO2)C2(CCCCC2)O1", "note": "(configuration not stated)", "activity, negative = inhibition": "-39.1%"},
      {"smiles": "Cc1cccc(Oc2ncnc3onc(C)c23)c1C", "AC50": "5.01 µM (active)"},
      {"smiles": "O=S(=O)(NCCCCCCc1ccccc1)c1cccc2c(Cl)cccc12", "AC50": "1 µM (active)"},
      {"smiles": "NC(=O)Nn1c(CCC(=O)O)ccc1-c1ccc(F)cc1", "activity, negative = inhibition": "-6.65%"},
      {"smiles": "FC(F)(F)c1ccccc1-c1nc(NCCN2CCOCC2)c2ccccc2n1", "activity, negative = inhibition": "-29.9%"},
      {"smiles": "O=C(Nc1cccc(NC(=O)N2CCN(c3ccccc3)CC2)c1)N1CCN(c2ccccc2)CC1", "AC50": "5.01 µM (active)"},
      {"smiles": "N#Cc1ccc(C(c2nnnn2C2CCCC2)N2CCC(Cc3ccccc3)CC2)cc1", "note": "(configuration not stated)", "AC50": "3.55 µM (active)"}
    ]}
  ]
}
